Among the data in PubChem BioAssay (NCI) are growth values, retold here.

SMILES strings stand for the structures. Compounds without any hit were thinned out: in the full panel of roughly 83,000, 20% have a hit.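 Treatment: one concentration, 48 hours, 96-well format. Scoring: percent growth, with anything below 10 considered active.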 Values without a mark were called inactive. Active and inactive are the calls of the source.

What all share (experiment): NCI-60 one-dose screen, 48 h (100 = growth as untreated, 0 = no growth, -100 = all killed)
Holding throughout (conditions): 10 µM unless noted

The test system of test [1] is DU-145 prostate.
Test [2] has as its system MALME-3M melanoma.
The subject of test [3] is MDA-MB-231 breast.
Test [4] has as its system RXF 393 renal.
The subject of test [5] is SF-268 CNS.
Test [6] concerns SF-295 CNS.
Test [7] deals with SF-539 CNS.
Test [8] deals with UACC-257 melanoma.
The test system of test [9] is M14 melanoma.
The test system of test [10] is HCT-15 colon.
Test [11] has as its system HT29 colon.
Test [12] deals with SNB-75 CNS.
Test [13] has as its system SNB-19 CNS.
In test [14] the test system is U251 CNS.
For test [15], the system named is PC-3 prostate.
Test [16] has as its system UACC-62 melanoma.
Test [17] concerns LOX IMVI melanoma.
In test [18] the test system is SK-MEL-28 melanoma.

With `O=C(CN1CCCCC1)Nc1ccc2oc(=O)ccc2c1`, the growth in test [1] is 113%; in test [2], 106%; in [3], 105%; in [4] it was 113%; in [5], 97.5%; in [6], 106%. Also, the growth in test [7] is 129%; in [8], 96.3%; in [9], 106%; in [10] it was 104%; in test [11], 104%; in [12], 95.6%. Further, the growth in test [13] is 98.4%; in test [14], 102%; in [15], 86.8%; in test [16] it was 97.7%; in test [17] it was 96.6%; in [18] it was 121%.

For `COc1cc2c(cc1O)CC[C@@H]1[C@@H]2CC[C@]2(C)[C@@H](NCCN(C)C)CC[C@@H]12`, the growth in [1] was -94.3% (active); in test [2] it was -72.5% (active); in test [3], -82.6% (active); in test [4], -95.7% (active); in test [5], -78.8% (active); in test [6] it was -88.5% (active). Moreover, the growth is -86.5% (active) in test [7]; -84.9% (active) in test [8]; -63.7% (active) in test [9]; -83.1% (active) in [10]; -91.9% (active) in test [11]; -96.6% (active) in test [12]. In addition, the growth in test [13] was -79.6% (active); in test [14], -92.3% (active); in [15], -91.2% (active); in test [17], -84.2% (active).

`CSc1ccc(SC2c3ccc(C)cc3Oc3nc(N)c(C#N)c(N)c32)cc1` (stereo unspecified): the growth in test [1] was -88.7% (active); in test [2], -94% (active); in test [3] it was -90.5% (active); in test [4] it was -70.2% (active); in test [5], -26.1% (active); in test [6], 15.3%. Also, the growth in test [7] is -86.7% (active); in test [8], -76.3% (active); in test [9], -81.6% (active); in test [10], -74.3% (active); in test [11] it was -65.1% (active); in test [12], -36.4% (active). Further, the growth in test [13] was -96% (active); in test [14], -90.8% (active); in [15] it was -76.2% (active); in test [16], -75.1% (active); in [17] it was -92.6% (active); in test [18], -86.7% (active).

As to `O=C1c2ccccc2OC=C(c2ccccc2)N1CCCCNc1ccc(S(=O)(=O)Nc2ncccn2)cc1`, the growth in test [1] was 109%; in test [2], 110%; in [3], 96.8%; in [4], 98.9%; in [5], 91%; in test [6], 94%. The growth in test [7] was 102%; in test [8] it was 91.6%; in test [9], 99.6%; in test [10] it was 96.1%; in test [11] it was 100%; in test [12], 80%. Also, the growth is 101% in [13]; 91.1% in [14]; 76.4% in [15]; 86.8% in [16]; 92.7% in [17]; 108% in [18].

As to `NC(=NCCCOc1ccc(Cl)cc1)Nc1ccc(Cl)cc1`, the growth in test [1] is 16.9%; in test [2], -20.8% (active); in test [3], -6.18% (active); in test [4] it was 79.3%; in test [5], 36.6%; in test [6] it was 17.9%. For the same compound, the growth in test [7] was 31.4%; in test [8], 6.24% (active); in [9], -35.7% (active); in [10] it was 56%; in test [11] it was 1.24% (active); in [12] it was 44.8%. The growth in [13] is 19.3%; in [14] it was 41.2%; in test [15], 26.7%; in test [17], 40.3%.

In the case of `N#Cc1nnn(-c2ccc(S(N)(=O)=O)cc2)c1NC(=O)CCl`, the growth in test [1] was 107%; in test [2], 102%; in [3], 102%; in test [4] it was 109%; in test [5], 97.6%; in test [6], 98.2%. Besides, the growth is 98.8% in test [7]; 89% in test [8]; 95.4% in [9]; 96% in [10]; 102% in [11]; 85.5% in test [12]. Also, the growth in test [13] is 96.3%; in [14], 92.3%; in test [15], 89.7%; in test [16] it was 96.6%; in [17], 94.6%; in [18] it was 104%.

As to `CCOc1ccc(-n2nc(C(=O)Nc3ccccc3)nc2-c2cc(OC)c(OC)c(OC)c2)cc1`, the growth in [1] was 89.6%; in [2], 54.5%; in test [3] it was 43.9%; in [4] it was 69.2%; in test [5] it was 76.5%; in test [6], 34%. Also, the growth in [7] was 62%; in test [8], 66.4%; in [9] it was 38%; in test [10] it was 35.4%; in test [11], 13%; in test [12], 35.1%. The growth in test [13] was 55.8%; in [14], 36.1%; in test [15] it was 44.9%; in test [17], 55.8%.

In the case of `Clc1ccc2c(NCCNc3nc(N4CCOCC4)nc4ccccc34)ccnc2c1`, the growth in test [1] is 29.9%; in [2], -50.9% (active); in test [3], -56% (active); in [4], -39.4% (active); in [5], 11.5%; in test [6], -83% (active). For the same compound, the growth in test [7] was -80.2% (active); in test [8] it was 90.5%; in [9] it was -65.5% (active); in test [10], 15.2%; in test [11], -69.2% (active); in test [12] it was -94.4% (active). Further, the growth in [13] is 5.66% (active); in test [14], -93.1% (active); in test [15], 34%; in test [16] it was -64.9% (active); in test [17], -83.5% (active); in [18] it was -47.5% (active).

Turning to `COc1cc(-c2nn(-c3ccc(C(=O)O)cc3)cc2C(=O)O)ccc1O`, the growth in [1] is 89.3%; in [2] it was 57.1%; in test [3], 93.3%; in [4] it was 91.5%; in test [5] it was 70.3%; in test [6] it was 94.4%. The growth in test [7] was 47.7%; in [8], 103%; in [9] it was 33.5%; in test [10], 48.6%; in test [11], 110%; in test [12], 36.6%. In addition, the growth in test [13] is 58.4%; in [14], 78.5%; in [15], 66.9%; in test [16], 90%; in test [17], 44.4%; in test [18], 63.5%.
